This note sets out measurements from PubChem BioAssay (EPA / NIEHS).

Several values for one entry are separate records, joined by “and”; a condition that tells them apart may be missing. Equal entries are not always repeated. Activity calls are given as the source filed them. The calls were made as follows: active = hit-call score of the fitted dose curve at least 0.9, where 1 is the maximum; inactive = score below 0.9.

The experiment can be described thus: BSK_KF3CT_SRB: Viability Assessment in the BioMAP Diversity Plus: KF3CT Assay (AID 2283069).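 Also: fitted for both signal gain and loss against DMSO baseline.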 To be noted: primary human keratinocytes with fibroblasts. As to the method:
BSK_KF3CT is a cell-based, multiplexed-readout assay that uses keratinocytes and foreskin fibroblasts, a human skin primary cell co-culture, with measurements taken at 24 hours after chemical dosing in a 96-well plate.BSK_KF3CT_SRB is an assay component measured in the BSK_KF3CT assay. It measures 0.1% sulforhodamine related to cell death using Sulforhodamine staining technology.Data from the assay component BSK_KF3CT_SRB was analyzed into 1 assay endpoint. This assay endpoint, BSK_KF3CT_SRB, was analyzed with bidirectional fitting relative to DMSO as the negative control and baseline of activity. Using a type of viability reporter, gain or loss-of-signal activity can be used to understand changes in the signaling. Furthermore, this assay endpoint can be referred to as a primary readout, because this assay has produced multiple assay endpoints where this one serves a signaling function. To generalize the intended target to other relatable targets, this assay endpoint is annotated to the cell morphology intended target family, where the subfamily is cell conformation.
The levels of cell surface (or secreted, indicated by the prefix "s") biomarker endpoints were measured by ELISA. Overt cytotoxicity to cells in confluent adherent cultures (all systems other than the BT system) was assessed by measuring total protein levels using sulforhodamine B (SRB) staining in parallel cultures at the time of biomarker measurements, indicated as SRB endpoints. For proliferation assays for adherent cell types, individual cell types are cultured at sub-confluence and relative cell numbers quantified by SRB staining at time points optimized for each system (48 h: 3C and CASM3C systems; 72 h: BT and HDF3CGF systems; 96 h: SAg system). SRB was performed by staining cells with 0.1% SRB after fixation with 10% TCA and reading wells at 560 nm.Viability and proliferation of PBMC (T cells) was quantified by Alamar Blue reduction for the SAg and BT systems. For PBMC viability (referred to as PBMC Cytotoxicity within the assay endpoint names), cells were plated (75,000/well in a 96-well plate) and then chemical samples added for 1 h before addition of activators, SEB and TSST-1 (20 ng/mL final concentration each). Cells were incubated for 90 h. Then, Alamar Blue (20 uL/well) (Invitrogen, Cat DAL1100) was added for 6 h, and the plates were read with a fluorescence microplate reader at 546/580 nm (excitation/emission). For PBMC proliferation, cells were plated and activated as above but incubated for only 16 h prior to addition of Alamar Blue. Plates were read after 6 h.
With `O=[N+]([O-])C=Cc1ccccc1`, the half-maximal activity concentration (AC50) (in general, the midpoint of the concentration-response curve, whichever way the signal moves) is 2.46 µM (active).

In the case of `O=C1C=CC(=O)C=C1`, the result was inactive.

Take `O=C(O)CCCc1ccc(N(CCCl)CCCl)cc1`: the result was inactive.

With `CCc1cc(C)cc(CC)c1-c1c(OC(=O)C(C)(C)C)n2n(c1=O)CCOCC2`, the outcome was inactive.

Consider `O=S(=O)(c1ccccc1)c1ccccc1`, for which the outcome was inactive.

On to `O=c1c2ccccc2c(=O)c2c1cc(Cl)c1[nH]c3c([nH]c12)c(Cl)cc1c(=O)c2ccccc2c(=O)c13`, for which the outcome was inactive.

For the compound `CC(C)(C)C(=O)CCl`, the result was inactive.

`CC(C)CCCCCCCOC(=O)c1ccccc1C(=O)OCCCCCCCC(C)C`: the result was inactive.

Turning to `O=[N+]([O-])c1ccc(Cl)cc1`, the result was inactive.

On to `CNC(=O)Oc1cc(C)c(SC)c(C)c1`, for which the outcome was inactive.

Turning to `CCCCCCCCCCCC#N`, the outcome was inactive.

Consider `Nc1ccc(-c2ccc(N)c(N)c2)cc1N`, for which the outcome was inactive.

On to `CCCC[N+](CCCC)(CCCC)CCCC`, for which the outcome was inactive.

As for `COC(C)(C)CCC[C@H](C)C/C=C/C(C)=C/C(=O)OC(C)C`, the result was inactive.

For `O=c1[nH]c(Cl)c(Cl)cc1Cl`, the result was inactive.

With `CC1(C)[C@H](C(=O)O[C@H](C#N)c2cccc(Oc3ccccc3)c2)[C@@H]1C=C(Br)Br`, the outcome was inactive.

For `CCC(C)c1cc([N+](=O)[O-])cc([N+](=O)[O-])c1OC(=O)C=C(C)C` (stereo not drawn), the AC50 was 31.7 µM (active).

As for `O=C1C(Cl)=C(Cl)C(=O)C(Cl)=C1Cl`, the outcome was inactive.

As for `CC(C)COP(=O)(OCC(C)C)OCC(C)C`, the outcome was inactive.

For the compound `CC(C)CCCCCCCOP(=O)(Oc1ccccc1)Oc1ccccc1`, the AC50 was 25.7 µM (active).

For the compound `C=CCN(CC=C)C(=O)C(Cl)Cl`, the outcome was inactive.

As for `CC(C)(c1cc(Cl)c(O)c(Cl)c1)c1cc(Cl)c(O)c(Cl)c1`, the half-maximal activity concentration (AC50) is 5.15 µM (active).

Turning to `Oc1ccc(C2(c3ccc(O)cc3)c3ccccc3-c3ccccc32)cc1`, the concentration at half-maximal activity (AC50) is 5.12 µM (active) and 5.08 µM (active).

As for `COc1ccc(CO)cc1`, the result was inactive.

With `COCC(=O)N(c1c(C)cccc1C)N1CCOC1=O`, the result was inactive.

Take `O=[N+]([O-])O`: the result was inactive.

For the compound `O=P1(NCCCl)OCCCN1CCCl` (stereo not drawn), the outcome was inactive.

Regarding `Cc1ccc(OP(=O)(Oc2ccc(C)cc2)Oc2ccc(C)cc2)cc1` (tested in a mixture with another compound), the result was inactive.

On to `O=C(CCl)c1ccccc1`, for which the concentration at half-maximal activity (AC50) was 30.9 µM (active).

Regarding `Oc1cc(Cl)ccc1Cl`, the result was inactive.

Consider `CC(C)(C)C(O)C(Oc1ccc(-c2ccccc2)cc1)n1cncn1` (stereo not drawn), for which the result was inactive.

For `CC(=O)/C=C/c1ccccc1`, the outcome was inactive.

Turning to `c1ccc(Nc2ccc3ccccc3c2)cc1`, the half-maximal activity concentration (AC50) is 36.9 µM (active).

For the compound `C=CC(=O)OCC(CC)CCCC` (stereo not drawn), the outcome was inactive.

Consider `[Cd+2].[Cl-].[Cl-]`, for which the AC50 is 32.4 µM (active) and 32.1 µM (active).

As to `N#CCCCCC#N`, the result was inactive.

In the case of `Clc1ccc(-c2ccccc2)cc1`, the result was inactive.

Turning to `CCCOC(=O)c1ccccc1C(=O)OCCC`, the outcome was inactive.
